The source of these data is PubChem BioAssay (Tox21).

The structures appear in SMILES notation. Where “and” joins values, the source holds several entries; their conditions need not be identical. Equal entries are not always repeated. Results filed as inconclusive are left out. Unmarked numbers belong to inactive results. Calls of active or inactive are those of the source. The call rests on the fitted dose curve; in most records, active means well fitted cell-killing curve with a large enough effect in the repeat runs; inconclusive means weak or mixed curves, or effect the other way; inactive means no such curve, though single readings can be large or run the other way.
On the % scale 0 is the no-effect control and ±100 the full control effect; potency means the concentration at half of the fitted maximal effect.

The test can be described thus: qHTS assay to identify small molecule agonists of the vitamin D receptor (VDR) signaling pathway - cell viability counter screen (AID 743224). Further: nearly all actives have a fitted effect of over 50% in size. The conditions noted are these: VDR-bla HEK293T viability, CellTiter-Glo luminescence, 16 h; series mostly up to 62.6 µM; activity change, negative = cytotoxicity: at the top concentration. The text has this: U.S. Tox21 Program National Center for Advancing Translational Sciences [NCATS] NIH Chemical Genomics Center [NCGC] U.S. Environmental Protection Agency [EPA] National Institutes of Environmental Health Sciences [NIEHS] National Toxicology Program [NTP] U.S. Food and Drug Administration [FDA] Tox21 Assay Overview: The vitamin D receptor (VDR), a member of nuclear hormone receptor superfamily, plays a critical role in calcium homeostasis and bone metabolism. It is also involved in cell differentiation and growth, and thrombogenicity. […] The cytotoxicity of the Tox21 compound library against the VDR-bla cell line was tested in parallel by measuring the cell viability using CellTiter-Glo assay (Promega, Madison, WI) in the same wells.
Tox21 Assay Protocol Summary: VDR-bla cells were dispensed at 2,000 cells/6 uL/well into black wall/clear-bottom 1536-well plates using a Multidrop Combi (Thermo Fisher Scientific, Waltham, MA) dispenser. After the assay plates were incubated at a 37C and 5% CO2 for 4 h, 23 nL of compounds dissolved in DMSO, positive controls or DMSO only was transferred to the assay plate by a Pintool station (Kalypsys, San Diego, CA). The plates were incubated at 37C and 5% CO2 for 16 h. After 1 uL of LiveBLAzerTM B/G FRET substrate was added using a Bioraptr Flying Reagent Dispenser (FRD) workstation (Beckman Coulter, Indianapolis, IN, USA), the plates were incubated at room temperature for 2 h, and fluorescence intensity was measured by an Envision plate reader (PerkinElmer, Shelton, CT). For cell viability readout that measures cytotoxicity, 3 ul/well of CellTiter-Glo reagent was added into the assay plates using a FRD. After 30 min incubation at room temperature, the luminescence intensity in the plates was measured using a ViewLux (PerkinElmer) plate reader.
As for `Cc1cc(C(C)(C)C)cc(C)c1CC1=NCCN1`, the “activity change, negative = cytotoxicity” value was 6.92%.

`CC/C=C\CCCCCO`: the “activity change, negative = cytotoxicity” value was 15%.

`Oc1ccccc1O`: the “activity change, negative = cytotoxicity” value is -29.3%.

Regarding `C[C@@H](O)[C@H](N)C(=O)O`, the “activity change, negative = cytotoxicity” value is 13.3% [at 29.1 µM].

`OC1CCC(C2CCCCC2)CC1` (stereo not given): the “activity change, negative = cytotoxicity” value is 24.1%.

With `Cc1c2ccccc2c(C)c2c1ccc1ccccc12`, the Potency is 43.2 µM (active) and 27.5 µM (active).

Consider `CC1=Nc2ccccc2C1(C)C`, for which the “activity change, negative = cytotoxicity” value was 13.2%.

Consider `COc1ccc(-c2coc3cc(O)ccc3c2=O)cc1`, for which the “activity change, negative = cytotoxicity” value was 4.63%.

For `CCCCC/C=C\C/C=C\CCCCCCCC(=O)O`, the Potency result is “inactive”.

In the case of `CCOC(=O)NNc1ccc(N(CC)CC(C)O)nn1` (stereo not given), the “activity change, negative = cytotoxicity” value was 7.8%.

For `CC1=CCC(=C(C)C)CC1`, the “activity change, negative = cytotoxicity” value was -4.81%.

Consider `CN1CCN2c3ccccc3Cc3ccccc3C2C1` (stereo not given), for which the “activity change, negative = cytotoxicity” value was -17.6%.

Take `NC[C@H]1O[C@H](O[C@H]2[C@H](O[C@@H]3O[C@H](CO)[C@@H](O)[C@H]3O)C(O)[C@H](N)C[C@@H]2N)[C@H](N)[C@@H](O)[C@@H]1O` (stereo not given in full): the activity change, negative = cytotoxicity is -1.26% [at 13.2 µM].

On to `NC(=S)NC(N)=S`, for which the “activity change, negative = cytotoxicity” value was -27.6%.

For the compound `O=C(O)c1cc(-c2ccc(F)cc2F)ccc1O`, the “activity change, negative = cytotoxicity” value is -0.217%.

Take `Nc1nc(-c2ccccc2)cs1`: the “activity change, negative = cytotoxicity” value was -0.143%.

In the case of `CC(C)CCOC(=O)/C=C/c1ccccc1`, the “activity change, negative = cytotoxicity” value was -0.875% [at 81.1 µM].

For `COc1cc(S(=O)(=O)O)c(C)cc1N=Nc1c(O)ccc2cc(S(=O)(=O)O)ccc12`, the “activity change, negative = cytotoxicity” value is -2.53%.

As to `C=CC(=O)OCCOC(=O)C=C`, the “activity change, negative = cytotoxicity” value is 5.28%.

Take `CCC(CC)(CC(=O)Nc1cccc(/C=C/c2nc(C3CCC3)cs2)c1)C(=O)O`: the “activity change, negative = cytotoxicity” value is -2.24%.

Take `CC(C)OC(=O)C(O)(CC(=O)O)CC(=O)O`: the “activity change, negative = cytotoxicity” value was -5.32%.

As to `ClCCl`, the “activity change, negative = cytotoxicity” value was 15.6%.

As for `COc1cc(C)ccc1O`, the “activity change, negative = cytotoxicity” value is -17.5%.

As to `CCCCCCCCCCCCCCCC[N+](C)(C)CC`, the Potency was 21.9 µM (active).

Regarding `O=c1[nH]c2ccccc2n1CCCN1CCN(C(c2ccccc2)c2ccccc2)CC1`, the “activity change, negative = cytotoxicity” value was -19.9%.

Turning to `O=c1[nH]c(=O)n([C@H]2C[C@H](O)[C@@H](CO)O2)cc1F`, the “activity change, negative = cytotoxicity” value was -2.01%.

As for `Cc1cc(C)c(/C=C2\C(=O)Nc3ccccc32)[nH]1`, the “activity change, negative = cytotoxicity” value was -2.74%.

`CCCCCC/C=C\CCCCCCCC(=O)O`: the “activity change, negative = cytotoxicity” value is 15.1%.

For the compound `CC(C)=CCNc1ncnc2c1ncn2[C@@H]1O[C@H](CO)[C@@H](O)[C@H]1O`, the Potency was 11.9 µM (active).

Turning to `O=C(O)Cc1ccc2c(c1)C(=O)c1ccccc1CO2`, the “activity change, negative = cytotoxicity” value is 9.38%.

In the case of `CN(C)Cc1cc(C(C)(C)C)c(O)c(C(C)(C)C)c1`, the “activity change, negative = cytotoxicity” value was -8.37%.

`COC(=O)c1ccccc1C`: the “activity change, negative = cytotoxicity” value was 0.957%.

For `C=CC(=O)Nc1cc2c(Nc3ccc(F)c(Cl)c3)ncnc2cc1OCCCN1CCOCC1`, the “activity change, negative = cytotoxicity” value was -22.5%.

With `O=S(=O)(O)c1ccc(N=Nc2c(O)ccc3ccccc23)cc1`, the “activity change, negative = cytotoxicity” value was -14.6%.

As for `Cc1cc(=O)oc2cc(O)cc(O)c12`, the “activity change, negative = cytotoxicity” value was 0.19% [at 81.1 µM].

For `CCCCCCCCCCOC(=O)c1ccccc1C(=O)OCCCCCCCC`, the “activity change, negative = cytotoxicity” value was 2.23%.

As to `O=C(O)c1cc(O)c2ccccc2c1O`, the Potency is 38.9 µM (active).

On to `CC1(C)CC(O)CC(C)(C)N1`, for which the “activity change, negative = cytotoxicity” value is -1.08% [at 81.1 µM].

As for `C[Si](Cl)(c1ccccc1)c1ccccc1`, the “activity change, negative = cytotoxicity” value was -11.7%.

Consider `CC(C)(c1cc(Br)c(OCC(Br)CBr)c(Br)c1)c1cc(Br)c(OCC(Br)CBr)c(Br)c1` (stereo not given), for which the “activity change, negative = cytotoxicity” value was -1.74%.
